# Experimental data taken from PMC11006913.
# Substitutions are numbered along the chain they refer to.
# Assays:
# Test in all cases: PBM; 200 nM protein, PBS
# Settings in all cases: dsDNA, one strand shown
# NKX2-5 [1] = target: NKX2-5 (Homo sapiens, UniProt P52952 125-210, R139K)
# HOXB4 [2] = target: HOXB4 (Homo sapiens, UniProt P17483 148-234)
# NKX2-4 [3] = target: T1, NKX2-4 (Homo sapiens, UniProt Q9H2Z4 175-261, P217L)
# T1 sequence: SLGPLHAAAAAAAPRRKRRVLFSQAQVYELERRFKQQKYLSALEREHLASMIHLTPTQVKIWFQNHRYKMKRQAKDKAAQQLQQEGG
# NKX2-4 [4] = target: T2, NKX2-4 (Homo sapiens, UniProt Q9H2Z4 175-261, T231S)
# T2 sequence: T1 sequence with L43P, T57S
# NKX2-4 [5] = target: T3, NKX2-4 (Homo sapiens, UniProt Q9H2Z4 175-261)
# T3 sequence: T1 sequence with L43P
# HOXB4 [6] = target: HOXB4 (Homo sapiens, UniProt P17483 148-234, V174I)
# Chain of HOXB4 (Homo sapiens, UniProt P17483 148-234, V174I) (P17483 148-234 V174I): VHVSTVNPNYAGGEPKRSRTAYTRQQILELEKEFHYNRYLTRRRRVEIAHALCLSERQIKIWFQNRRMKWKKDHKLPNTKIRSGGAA
# NKX2-6 [7] = target: T4, NKX2-6 (Homo sapiens, UniProt A6NCS4 118-204, R150C)
# T4 sequence: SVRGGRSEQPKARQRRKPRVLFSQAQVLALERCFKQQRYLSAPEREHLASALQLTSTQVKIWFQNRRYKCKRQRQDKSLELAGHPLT
# NKX2-6 [8] = target: T5, NKX2-6 (Homo sapiens, UniProt A6NCS4 118-204)
# T5 sequence: T4 sequence with C33R
# NKX2-4 [9] = target: T6, NKX2-4 (Homo sapiens, UniProt Q9H2Z4 175-261, R246Q)
# T6 sequence: T1 sequence with L43P, R72Q
# NKX2-6 [10] = target: T7, NKX2-6 (Homo sapiens, UniProt A6NCS4 118-204, F151L)
# T7 sequence: T4 sequence with C33R, F34L
# NKX2-5 [11] = target: NKX2-5 (Homo sapiens, UniProt P52952 125-210)
# Chain of NKX2-5 (Homo sapiens, UniProt P52952 125-210) (P52952 125-210): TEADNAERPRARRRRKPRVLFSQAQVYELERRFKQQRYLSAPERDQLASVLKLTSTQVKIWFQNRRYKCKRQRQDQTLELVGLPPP
# NKX3-2 [12] = target: NKX3-2 (Homo sapiens, UniProt P78367 192-278, P234S)
# Chain of NKX3-2 (Homo sapiens, UniProt P78367 192-278, P234S) (P78367 192-278 P234S): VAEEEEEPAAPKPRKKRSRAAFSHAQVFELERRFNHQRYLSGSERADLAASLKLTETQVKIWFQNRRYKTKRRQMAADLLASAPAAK
# NKX3-2 [13] = target: NKX3-2 (Homo sapiens, UniProt P78367 192-278)
# Chain of NKX3-2 (Homo sapiens, UniProt P78367 192-278) (P78367 192-278): as the sequence (P78367 192-278 P234S) above, with S43P counted along it
# SHOX = SHOX (Homo sapiens, UniProt O15266 103-189)
# Chain of SHOX (O15266 103-189): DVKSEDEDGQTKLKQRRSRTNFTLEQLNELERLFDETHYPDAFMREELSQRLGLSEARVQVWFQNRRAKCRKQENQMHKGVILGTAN
# VENTX [14] = target: T8, VENTX (Homo sapiens, UniProt O95231 78-163, R121Q)
# T8 sequence: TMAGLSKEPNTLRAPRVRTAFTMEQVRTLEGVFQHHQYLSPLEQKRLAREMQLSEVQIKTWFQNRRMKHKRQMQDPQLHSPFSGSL
# VENTX [15] = target: T9, VENTX (Homo sapiens, UniProt O95231 78-163)
# T9 sequence: T8 sequence with Q44R
# VENTX [16] = target: T10, VENTX (Homo sapiens, UniProt O95231 78-163, Y115F)
# T10 sequence: T8 sequence with Y38F, Q44R
# ALX1 [17] = target: ALX1 (Homo sapiens, UniProt Q15699 118-204, L144V)
# Chain of ALX1 (Homo sapiens, UniProt Q15699 118-204, L144V) (Q15699 118-204 L144V): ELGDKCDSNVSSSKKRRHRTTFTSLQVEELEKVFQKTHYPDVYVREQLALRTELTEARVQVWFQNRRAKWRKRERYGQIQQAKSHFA
# ALX1 [18] = target: ALX1 (Homo sapiens, UniProt Q15699 118-204, L144R)
# Chain of ALX1 (Homo sapiens, UniProt Q15699 118-204, L144R) (Q15699 118-204 L144R): as the sequence (Q15699 118-204 L144V) above, with V27R counted along it
# ALX1 [19] = target: ALX1 (Homo sapiens, UniProt Q15699 118-204)
# Chain of ALX1 (Homo sapiens, UniProt Q15699 118-204) (Q15699 118-204): as the sequence (Q15699 118-204 L144V) above, with V27L counted along it
# Chain of NKX2-5 (Homo sapiens, UniProt P52952 125-210, R139K) (P52952 125-210 R139K): as the sequence (P52952 125-210) above, with R15K counted along it
# Chain of HOXB4 (Homo sapiens, UniProt P17483 148-234) (P17483 148-234): as the sequence (P17483 148-234 V174I) above, with I27V counted along it
sequence,measurement,setting,value
ATCAAGTG,binding signal,NKX2-5 [1],"12.8 upbm affinity estimate (log intensity, higher = more binding, comparable within an allelic series)"
same,binding signal,HOXB4 [2],"10.2 upbm affinity estimate (log intensity, higher = more binding, comparable within an allelic series)"
same,binding signal,NKX2-4 [3],"12.6 upbm affinity estimate (log intensity, higher = more binding, comparable within an allelic series)"
same,binding signal,NKX2-4 [4],"13 upbm affinity estimate (log intensity, higher = more binding, comparable within an allelic series)"
same,binding signal,NKX2-4 [5],"12.4 upbm affinity estimate (log intensity, higher = more binding, comparable within an allelic series)"
same,binding signal,HOXB4 [6],"10.4 upbm affinity estimate (log intensity, higher = more binding, comparable within an allelic series)"
same,binding signal,NKX2-6 [7],"12 upbm affinity estimate (log intensity, higher = more binding, comparable within an allelic series)"
same,binding signal,NKX2-6 [8],"13.7 upbm affinity estimate (log intensity, higher = more binding, comparable within an allelic series)"
same,binding signal,NKX2-4 [9],"13.1 upbm affinity estimate (log intensity, higher = more binding, comparable within an allelic series)"
same,binding signal,NKX2-6 [10],"10.7 upbm affinity estimate (log intensity, higher = more binding, comparable within an allelic series)"
same,binding signal,NKX2-5 [11],"12.6 upbm affinity estimate (log intensity, higher = more binding, comparable within an allelic series)"
CTTCCGTC,binding signal,NKX2-5 [1],"8.85 upbm affinity estimate (log intensity, higher = more binding, comparable within an allelic series)"
same,binding signal,NKX2-5 [11],"8.77 upbm affinity estimate (log intensity, higher = more binding, comparable within an allelic series)"
AACACTTA,binding signal,NKX2-5 [1],"12.7 upbm affinity estimate (log intensity, higher = more binding, comparable within an allelic series)"
same,binding signal,NKX2-4 [3],"12.5 upbm affinity estimate (log intensity, higher = more binding, comparable within an allelic series)"
same,binding signal,NKX2-4 [4],"12.8 upbm affinity estimate (log intensity, higher = more binding, comparable within an allelic series)"
same,binding signal,NKX2-4 [5],"12.4 upbm affinity estimate (log intensity, higher = more binding, comparable within an allelic series)"
same,binding signal,NKX2-6 [7],"11.8 upbm affinity estimate (log intensity, higher = more binding, comparable within an allelic series)"
same,binding signal,NKX2-6 [8],"13.6 upbm affinity estimate (log intensity, higher = more binding, comparable within an allelic series)"
same,binding signal,NKX2-4 [9],"12.9 upbm affinity estimate (log intensity, higher = more binding, comparable within an allelic series)"
same,binding signal,NKX2-6 [10],"11.3 upbm affinity estimate (log intensity, higher = more binding, comparable within an allelic series)"
same,binding signal,NKX3-2 [12],"12.7 upbm affinity estimate (log intensity, higher = more binding, comparable within an allelic series)"
same,binding signal,NKX2-5 [11],"12.6 upbm affinity estimate (log intensity, higher = more binding, comparable within an allelic series)"
same,binding signal,NKX3-2 [13],"12.7 upbm affinity estimate (log intensity, higher = more binding, comparable within an allelic series)"
ACCCGGGC,binding signal,NKX2-5 [1],"8.96 upbm affinity estimate (log intensity, higher = more binding, comparable within an allelic series)"
same,binding signal,SHOX,"7.11 upbm affinity estimate (log intensity, higher = more binding, comparable within an allelic series)"
same,binding signal,NKX2-5 [11],"8.92 upbm affinity estimate (log intensity, higher = more binding, comparable within an allelic series)"
CTAATTGC,binding signal,NKX2-5 [1],"10.9 upbm affinity estimate (log intensity, higher = more binding, comparable within an allelic series)"
same,binding signal,HOXB4 [2],"12.9 upbm affinity estimate (log intensity, higher = more binding, comparable within an allelic series)"
same,binding signal,SHOX,"11.8 upbm affinity estimate (log intensity, higher = more binding, comparable within an allelic series)"
same,binding signal,VENTX [14],"12.3 upbm affinity estimate (log intensity, higher = more binding, comparable within an allelic series)"
same,binding signal,VENTX [15],"12.7 upbm affinity estimate (log intensity, higher = more binding, comparable within an allelic series)"
same,binding signal,VENTX [16],"12 upbm affinity estimate (log intensity, higher = more binding, comparable within an allelic series)"
same,binding signal,HOXB4 [6],"13.7 upbm affinity estimate (log intensity, higher = more binding, comparable within an allelic series)"
same,binding signal,ALX1 [17],"11.5 upbm affinity estimate (log intensity, higher = more binding, comparable within an allelic series)"
same,binding signal,ALX1 [18],"11 upbm affinity estimate (log intensity, higher = more binding, comparable within an allelic series)"
same,binding signal,ALX1 [19],"12.2 upbm affinity estimate (log intensity, higher = more binding, comparable within an allelic series)"
same,binding signal,NKX2-5 [11],"11.1 upbm affinity estimate (log intensity, higher = more binding, comparable within an allelic series)"
ACCACTTA,binding signal,NKX2-5 [1],"13.2 upbm affinity estimate (log intensity, higher = more binding, comparable within an allelic series)"
same,binding signal,NKX2-4 [3],"12.7 upbm affinity estimate (log intensity, higher = more binding, comparable within an allelic series)"
same,binding signal,NKX2-4 [4],"13.1 upbm affinity estimate (log intensity, higher = more binding, comparable within an allelic series)"
same,binding signal,NKX2-4 [5],"12.6 upbm affinity estimate (log intensity, higher = more binding, comparable within an allelic series)"
same,binding signal,NKX2-6 [7],"12.3 upbm affinity estimate (log intensity, higher = more binding, comparable within an allelic series)"
same,binding signal,NKX2-6 [8],"14 upbm affinity estimate (log intensity, higher = more binding, comparable within an allelic series)"
same,binding signal,NKX2-4 [9],"13.2 upbm affinity estimate (log intensity, higher = more binding, comparable within an allelic series)"
same,binding signal,NKX2-6 [10],"11.4 upbm affinity estimate (log intensity, higher = more binding, comparable within an allelic series)"
same,binding signal,NKX3-2 [12],"13.3 upbm affinity estimate (log intensity, higher = more binding, comparable within an allelic series)"
same,binding signal,NKX2-5 [11],"13.1 upbm affinity estimate (log intensity, higher = more binding, comparable within an allelic series)"
same,binding signal,NKX3-2 [13],"13.3 upbm affinity estimate (log intensity, higher = more binding, comparable within an allelic series)"
CCACTTAA,binding signal,NKX2-5 [1],"13.4 upbm affinity estimate (log intensity, higher = more binding, comparable within an allelic series)"
same,binding signal,NKX2-4 [3],"12.8 upbm affinity estimate (log intensity, higher = more binding, comparable within an allelic series)"
same,binding signal,NKX2-4 [4],"13.2 upbm affinity estimate (log intensity, higher = more binding, comparable within an allelic series)"
same,binding signal,NKX2-4 [5],"12.7 upbm affinity estimate (log intensity, higher = more binding, comparable within an allelic series)"
same,binding signal,NKX2-6 [7],"12.3 upbm affinity estimate (log intensity, higher = more binding, comparable within an allelic series)"
same,binding signal,NKX2-6 [8],"14.1 upbm affinity estimate (log intensity, higher = more binding, comparable within an allelic series)"
same,binding signal,NKX2-4 [9],"13.3 upbm affinity estimate (log intensity, higher = more binding, comparable within an allelic series)"
same,binding signal,NKX2-6 [10],"11.5 upbm affinity estimate (log intensity, higher = more binding, comparable within an allelic series)"
same,binding signal,NKX3-2 [12],"13.2 upbm affinity estimate (log intensity, higher = more binding, comparable within an allelic series)"
same,binding signal,NKX2-5 [11],"13.2 upbm affinity estimate (log intensity, higher = more binding, comparable within an allelic series)"
same,binding signal,NKX3-2 [13],"13.3 upbm affinity estimate (log intensity, higher = more binding, comparable within an allelic series)"
